# In ChEMBL document CHEMBL1157539, “Thousands of chemical starting points for antimalarial lead identification” (Nature, 2010):
# Tested on: HepG2
# Test: GSK_TCMDC: Percent inhibition of human HepG2 cell line. Test compounds present at 10uM.
# Type: functional
row,Structure (SMILES),Inhibition [%]
1,CC(=O)N(Cc1nc(-c2cc(C(F)(F)F)cc(C(F)(F)F)c2)cs1)c1c(C)cccc1C,0
2,CC(C)CC1(C(=O)OC(C)(C)C)CC(C(=O)OC(C)(C)C)C(c2cccs2)N1C(=O)c1ccc(C(C)(C)C)cc1 (stereo not given),21
3,CN1CCN(c2ccc(Nc3ncc(C#N)c(Nc4ccccc4C(N)=O)n3)cc2)CC1.Cl,43
4,COc1ccc2nccc([C@@H](O)CN3CCC(NCc4cnc5c(c4)NC(=O)CS5)CC3)c2c1.O=C(O)C(=O)O,0
5,Cc1cc(Nc2nc(Nc3cccc(Cl)c3)nc3ccccc23)n[nH]1,9
